# Measured values reported in PubChem BioAssay (NCATS).
# Results filed as inconclusive are left out. Entries that show only a call come without a potency. Unmarked numbers belong to inactive results. Calls of active or inactive are those of the source. Calls follow the shape of the dose curve; as a rule, active = well fitted cell-killing curve with a large enough effect; inconclusive = small, poorly fitted or top-dose-only effect, or effect the other way; inactive = no such curve, though single readings can be large or run the other way.
# How the values were obtained:
# [1] = Viability qHTS for spleen associated tyrosine kinase inhibitor (SYKi) naive MV4-11 cells (AID 1963823); also: nearly all actives have a fitted effect of over 40% in size
# How it was run: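 Viability of MV4-11 AML cells lacking prior SYK inhibitor exposure is scored by CellTiter-Glo luminescence following 72 hr compound incubation at 37 C, 5% CO2, seeded at 500 cells per well.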
# [2] = Viability qHTS for spleen associated tyrosine kinase inhibitor (SYKi) drug resistant MV4-11 cells (AID 1963824); also: nearly all actives have a fitted effect of over 35% in size
# How it was run: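 SYK inhibitor-resistant MV4-11 AML cells, 500 per well, added to predispensed compounds and incubated 72 hr at 37 C, 5% CO2. Viability measured by CellTiter-Glo luminescence after 10 min at room temperature.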
# Potency is read from the fitted curve at half-maximal effect.
SMILES,Potency [1],Potency [2],viability (% of control) [1],"viability, % of control [2]"
Nc1ncnc2c1ncn2[C@H]1CCCO1,inactive,inactive,,
O=C(/C=C/c1ccc(O)c(O)c1)OCc1ccccc1O[C@@H]1O[C@H](CO)[C@@H](O)[C@H](O)[C@H]1O,inactive,inactive,,
CCCOc1ccc(-c2nc(OC)c3ccccc3n2)cc1,inactive,inactive,,
COc1ccc(/C=C/C(=O)O[C@@H]2[C@@H](O)[C@@H](O)[C@H](O[C@H]3[C@@H]4C=CO[C@@H](O[C@@H]5O[C@H](CO)[C@@H](O)[C@H](O)[C@H]5O)[C@@H]4[C@@]4(CO)O[C@@H]34)O[C@H]2C)cc1,inactive,inactive,,
CC[C@@H](Nc1c(Nc2cccc(C(=O)N(C)C)c2O)c(=O)c1=O)c1ccc(C)o1,inactive,inactive,,
O=C(O)CC1(O)C(=O)Nc2ccccc21 (stereo not given),9430 nM (active),inactive,,
CC1CCC23COC(=O)C2=CC(O)CC3C1(C)CCC1=CC(=O)OC1O (stereo not given),inactive,inactive,,
CC(/C=C/C=C(\C)C(=O)O[C@@H]1O[C@H](CO[C@@H]2O[C@H](CO)[C@@H](O)[C@H](O)[C@H]2O)[C@@H](O)[C@H](O)[C@H]1O)=C\C=C\C=C(C)\C=C\C=C(/C)C(=O)O[C@@H]1C[C@](O)(C(=O)O)C[C@@H](O)[C@H]1OC(=O)/C=C/c1ccc(O)c(O)c1,,,78.4% [at 9.25 µM],91.1% [at 9.25 µM]
CN(CCc1ccc(Nc2ncc(-c3cccnc3)s2)cc1)Cc1ccccc1,366 nM (active),651 nM (active),,
C=C1CCC2C(C)(CO[C@@H]3O[C@H](CO)[C@@H](O)[C@H](O)[C@H]3O)C(O)CCC2(C)C1C(=O)CC1=CCOC1=O (stereo not given in full),inactive,inactive,,
